From PubChem BioAssay (EPA / NIEHS) come the findings set out here.

Calls of active or inactive are those of the source. How the source made its calls: active means hit-call score of the fitted dose curve at least 0.9, where 1 is the maximum; inactive means score below 0.9.

This test is described as follows: ATG_GATA_CIS: Attagene CIS-FACTORIAL HepG2 Assay for human GATA Binding Protein (AID 2282944). The note with it: HepG2 GATA cis-element reporter, Attagene multiplex mRNA; actives raise or lower the signal. In a few lines:
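Read-out: fluorescent reporter mRNA fragments resolved by capillary electrophoresis after RT-PCR. Human liver HepG2 cells carried transiently transfected cis-regulated reporter constructs; chemicals incubated 24 h; gain or loss of signal fitted relative to DMSO.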
Regarding `O=C(N[C@@H](Cc1ccccc1)[C@@H](O)C(=O)N1C[C@@H](O)[C@@H](O)C1)c1cc2cc(Cl)ccc2[nH]1`, the compound was classed as inactive.

For `CCCCCCCCCCCCCCCC`, the outcome was inactive.

For `Cc1ccc(C)c(C)c1`, the call was inactive.

Take `C=CCOC(=O)c1ccccc1C(=O)OCC=C`: the result was inactive.

On to `CCCCCCCCCCC`, for which the result was inactive.

For `COc1cc(-c2nc(NC(=O)c3cc4cc(C)cc(C)c4n3CC(=O)O)sc2CCC2CCCCC2)c(OC)cc1Cl`, the compound was classed as inactive.

Consider `Cc1cc(NC(=O)C(=O)O)cc(C)c1Oc1ccc(O)c2c1CCC2`, for which the call was inactive.

As to `O=C(OCCCCCOC(=O)c1ccccc1)c1ccccc1`, the outcome was inactive.

As to `COC(=O)c1ccc(O)cc1`, the result was inactive.

In the case of `CCCCCCCC=O`, the compound was called inactive.

Turning to `CCCCC(CC)COC(=O)CC(C(=O)OCC(CC)CCCC)S(=O)(=O)O` (stereo not given), the compound was classed as inactive.

`C[Si]1(C)O[Si](C)(C)O[Si](C)(C)O[Si](C)(C)O1`: the outcome was inactive.

In the case of `C=CCc1ccc(O)c(OC)c1`, the compound was classed as inactive.

As for `NS(=O)(=O)c1cc2c(cc1Cl)NCNS2(=O)=O`, the compound was called inactive.

Regarding `COc1cc(/C=C/C(=O)CC(=O)/C=C/c2ccc(O)c(OC)c2)ccc1O`, the result was inactive.

Turning to `CCOC(=O)CCC(=O)OCC`, the compound was classed as inactive.

`CC(CO)OC(C)CO` (stereo not given) (tested in a mixture with another compound): the compound was classed as inactive.

`O=C(O)CCCCC(=O)O`: the compound was called inactive.

For the compound `Cc1cc(=O)[nH]c(=S)[nH]1`, the outcome was inactive.

`Cc1nc(-c2ccc3c(c2)CCN(CCC2CCC(NC(=O)/C=C/c4ccc(F)cc4)CC2)CC3)no1` (stereo not given): the compound was called inactive.

Regarding `Oc1ccc2c(c1)OC[C@@H](N1CCC(O)(c3ccc(F)cc3)CC1)[C@H]2O`, the compound was classed as inactive.

On to `NCC1(Cc2noc(=O)[nH]2)CCCCC1`, for which the outcome was inactive.

Consider `NCCO`, for which the call was inactive.

In general, AC50 refers to the concentration giving half of the maximal activity seen. Regarding `CC1=C(/C=C/C(C)=C/C=C/C(C)=C/CO)C(C)(C)CCC1`, the half-maximal activity concentration (AC50) was 166 µM (active).

As to `Cc1cccc([N+](=O)[O-])c1C`, the outcome was inactive.

Turning to `CCCCCCCCCCCCCO`, the call was inactive.

As to `Cc1ccc(C(C)C)c(O)c1`, the outcome was inactive.

Take `Nc1ccc(S(=O)(=O)c2ccc(N)cc2)cc1`: the compound was called inactive.

For the compound `Nc1nc(N)c2nc(CNc3ccc(C(=O)N[C@@H](CCC(=O)O)C(=O)O)cc3)cnc2n1`, the outcome was inactive.

Regarding `CCCCc1ccc2c(n1)[C@@H](c1ccc(OC)cc1C[C@H](C)C(=O)O)[C@H](C(=O)O)[C@H]2c1ccc2c(c1)OCO2`, the call was inactive.
